High-throughput results from PubChem.
Methyltransferases – Primary Screen for Target Class Profiling of Small Molecule Inhibitors of Methyltransferases. purified enzyme, MTase-Glo SAH luminescence; active compounds read low. 3.9% of 25,000 active. calls only at 40 µM; call rule not given here
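Each enzyme was assayed with SAM and its substrate. SAH formation detected by MTase-Glo luminescence; single-point 40 uM screen[…].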
Numbers without * were called inactive; ! = not confirmed by another sample. Only a selection was taken, and hits are over-represented in it overall. % is set by controls: 0 for no effect and ±100 for the full control effect.

Results for Cc1ccc(Cl)cc1NC(=O)N1CCn2cccc2C1C(C)C (stereo unspecified) ?
Methyltransferases: inactive

How did CN(C)CCC[C@]1(c2ccc(F)cc2)OCc2cc(C#N)ccc21 do in these assays?
Methyltransferases: active

What do the screens show for `COc1cc2c(Nc3ccc(Cl)c(Cl)c3F)ncnc2cc1OCC1C[C@@H]2CN(C)C[C@@H]2C1` (stereo partly specified)?
Methyltransferases: active

Results for CSc1ccc(CCN2C(=O)CSc3c(c4ccccc4n3C)C2C(=O)NCCC(C)C)cc1 (stereo unspecified) ?
Methyltransferases: inactive

What do the screens show for `O=C(CCC(=O)n1ncc2ccc(Cl)cc21)N1CCN(c2ccccc2)CC1`?
Methyltransferases: inactive

Results for COc1ccc(-c2cc3n(n2)CC(C)(C(=O)NC2CCCCC2)N(Cc2ccccc2F)C3=O)cc1 (stereo unspecified) ?
Methyltransferases: inactive

How did O=C1Nc2ccccc2/C1=C/c1cc(O)ccc1O do in these assays?
Methyltransferases: active

Results for CC1CCN(S(=O)(=O)c2cc3[nH]c(=O)[nH]c3cc2Cl)CC1 ?
Methyltransferases: inactive

How did CCCn1c(=O)c2ccc(C(=O)NCC(C)C)cc2n2c(=O)n(CC(=O)NC3CCCCC3)nc12 do in these assays?
Methyltransferases: inactive

What do the screens show for `O=C(Cn1c(=O)c2ccc(Cl)cc2n2nncc12)Nc1ccc(Oc2ccccc2)cc1`?
Methyltransferases: inactive

What do the screens show for `CC/C(=C(\c1ccccc1)c1ccc(OCCN(C)C)cc1)c1ccccc1`?
Methyltransferases: inactive

How did O=C(O)Cc1ccc(O)c(O)c1 do in these assays?
Methyltransferases: active

How did CC1(C)C2CCC1(C)C(OC(=O)C(O)(CC(=O)O)CC(=O)O)C2 (stereo unspecified) do in these assays?
Methyltransferases: active

What do the screens show for `Cc1ccc2c(c1)c(-n1cccc1)c1n2CC(C)(C(=O)NC2CCCC2)N(CCC2=CCCCC2)C1=O` (stereo unspecified)?
Methyltransferases: inactive

Results for Nc1nc2c(cnn2CCc2ccccc2)c2nc(-c3ccco3)nn12 ?
Methyltransferases: active

What do the screens show for `COC(=O)c1cccc(Nc2ncnc3ccc(C)cc23)c1`?
Methyltransferases: inactive

What do the screens show for `Cc1sc2ccn(CC(C)C)c(=O)c2c1C(=O)N1CCCCC1`?
Methyltransferases: inactive

How did O=C(CCc1nnc2n(Cc3ccccc3Cl)c(=O)c3ccccc3n12)N1CCN(c2ccc(F)cc2)CC1 do in these assays?
Methyltransferases: inactive

What do the screens show for `Cc1nc(N2CCCC2)nc(N2CCC3(CC2)OCCCC3O)c1C` (stereo unspecified)?
Methyltransferases: inactive

How did COCC(=O)N(C)Cc1ccc(F)cc1 do in these assays?
Methyltransferases: inactive

How did COC(=O)c1cc2n(n1)CC(C)(C(=O)NC1CCC(C)CC1)N(Cc1ccccc1)C2=O (stereo unspecified) do in these assays?
Methyltransferases: inactive

How did O=C(c1ccco1)N1CCC(N2CC3(CCCC3)C2c2ccccc2)CC1 (stereo unspecified) do in these assays?
Methyltransferases: inactive

Results for CC1(C(=O)NC2CCCCC2)Cc2ccccc2C(=O)N1CCN1CCOCC1 (stereo unspecified) ?
Methyltransferases: inactive

How did Cc1cc2c(cc3n2CC(C)(C(=O)NC2CCCCCCC2)N(Cc2ccc(Cl)cc2)C3=O)o1 (stereo unspecified) do in these assays?
Methyltransferases: inactive

Results for O=C(NCCCNc1nc(Nc2cccc(CN3CCOCC3)c2)ncc1C1CC1)C1CCC1 ?
Methyltransferases: active

What do the screens show for `COc1cc(/C=C/c2cc(O)cc(O[C@@H]3O[C@H](CO)[C@@H](O)[C@H](O)[C@H]3O)c2)ccc1O`?
Methyltransferases: active

What do the screens show for `COc1ccccc1N1C(=O)CSc2c(c3ccccc3n2C)C1C(=O)NCc1ccc(F)cc1` (stereo unspecified)?
Methyltransferases: inactive

What do the screens show for `CCN1CCC[C@H]1CNC(=O)c1c(O)c(Cl)cc(Cl)c1OC`?
Methyltransferases: inactive

How did CSc1cccc(N2C(=O)c3cc4ccccc4n3CC2(C)C(=O)NCCC(C)C)c1 (stereo unspecified) do in these assays?
Methyltransferases: inactive

How did Cc1ccc(Cn2c(=O)c3ccccc3n3c(CCC(=O)N4CCC(Cc5ccccc5)CC4)nnc23)cc1 do in these assays?
Methyltransferases: inactive

How did O=C(CSc1nnc2n(CCc3ccccc3)c(=O)c3ccccc3n12)Nc1cc(F)ccc1F do in these assays?
Methyltransferases: inactive

Results for CS(=O)(=O)c1ccc(-n2nc(C(F)(F)F)cc2-c2ccc(F)cc2)cc1 ?
Methyltransferases: inactive

How did COc1cccc(N2C(=O)c3cc(C(C)(C)C)nn3CC2(C)C(=O)NC2CCCCCC2)c1 (stereo unspecified) do in these assays?
Methyltransferases: inactive

Results for COc1cc2ncnc(Nc3ccc(F)c(Cl)c3)c2cc1NC(=O)/C=C/CN1CCCCC1 ?
Methyltransferases: active

Results for COc1ccc(CCNC(=O)CCc2nnc3n(Cc4ccc(Cl)cc4)c(=O)c4ccccc4n23)cc1OC ?
Methyltransferases: inactive

What do the screens show for `O=C(Cc1c[nH]c2ccccc12)NCCc1c[nH]c2ccc(Cl)cc12`?
Methyltransferases: inactive

What do the screens show for `CCC(C)C(=O)O[C@H]1[C@@H](O[C@H]2O[C@H](CO)[C@@H](O)[C@H](O)[C@H]2O)O[C@H](CO)[C@@H](O)[C@@H]1O` (stereo partly specified)?
Methyltransferases: inactive

How did COc1cc(C2Oc3c(OC)cc(CCCO)cc3C2CO)ccc1O[C@H]1O[C@H](C)[C@@H](O)[C@H](O)[C@@H]1O (stereo partly specified) do in these assays?
Methyltransferases: inactive

Results for Cc1ccc(Cl)cc1NS(=O)(=O)c1ccc2c(c1)n(C)c(=O)n2C ?
Methyltransferases: inactive

How did CC(=O)Nc1ccc(C(=O)NCc2nn(Cc3ccccc3)c3ccccc23)cc1 do in these assays?
Methyltransferases: inactive

What do the screens show for `O=C(O)c1ccc2c(c1)C1C=CCC1C(c1ccc(Cl)cc1)N2` (stereo unspecified)?
Methyltransferases: active

Results for CCc1cc2c(cc3n2CC(C)(C(=O)NC2CCC(C)CC2)N(CCN2CCCCCC2)C3=O)s1 (stereo unspecified) ?
Methyltransferases: inactive

How did CCCC1c2cccn2CCN1C(=O)Nc1cc(Cl)ccc1OC (stereo unspecified) do in these assays?
Methyltransferases: inactive

How did CCOC(=O)CNC(=O)C1(C)Cn2c(ccc2-c2ccco2)C(=O)N1Cc1ccc(OC)cc1 (stereo unspecified) do in these assays?
Methyltransferases: inactive

Results for Cc1cc2c(cc1Cl)N(C(=O)Nc1ccc(Oc3cccnc3C)nc1)CC2 ?
Methyltransferases: inactive

Results for COc1ccc(Br)cc1CN1C(=O)c2cc3ccccc3n2CC1(C)C(=O)NCCCOC(C)C (stereo unspecified) ?
Methyltransferases: inactive
